# Screening results deposited in PubChem by Broad Institute.
# NOMO-1 viab: NOMO-1 AML cell viability reduction, primary screen, STK33 inhibitor project, CellTiter-Glo luminescence. NOMO-1 AML viability, 72 h. AID 2330, 2010. inhibition, % (no concentration beside the values). 37,000 tested, 7.5% active; in the data active = inhibition above about 80%; inconclusive = no clear call, values can overlap the other calls
# U2OS ROS induce: ROS inducers in U2OS cancer cells, primary screen, cell-based, H2DCF-DA fluorescence; 46,000 tested, 2% active; AID 624156, 2012; ROS induction (% of piperlongumine), % at 10 µM; U2OS ROS induction; in the data active = ROS induction above about 79%, passing the limit was not always enough; inconclusive = no clear call, values can overlap the other calls;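 also: 0% = DMSO vehicle median and 100% = reference compound median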
# * = called active by the depositor; ? = inconclusive; nt = no result given. The full list was thinned out, with hits kept by preference.
SMILES,NOMO-1 viab,U2OS ROS induce
C[C@@H]1CN([C@H](C)CO)C(=O)c2cc(NC(=O)Nc3ccc(F)cc3)ccc2O[C@H]1CN(C)CC1CCCCC1,52,-14
CCC(C)C1NC(=O)C(CC(C)C)NC(=O)C(CC(=O)O)NC(=O)C(C(C)C)NC(=O)C(CC(C)C)NC(=O)C(CC(C)C)NC(=O)C(CCC(N)=O)NC(=O)CC(CCCCCCCCCC(C)C)OC1=O (stereo not drawn),nt,-14
COc1ccc(NC(=O)Nc2ccc3c(c2)CC(=O)N([C@@H](C)CO)C[C@H](C)[C@H](CN(C)S(=O)(=O)c2ccc(Cl)cc2)O3)cc1,112*,18
COc1ccc(OCC(=O)Nc2cc(Cl)ccc2N2CCOCC2)cc1,57,39
COc1ccc(C#Cc2cnc3c(c2)C(=O)N([C@H](C)CO)C[C@H](C)[C@H](CN(C)S(C)(=O)=O)O3)cc1OC,nt,51
COC(=O)CNC(=O)c1cn(-c2ccccc2)nc1-c1cc2ccccc2oc1=O,111*,nt
O=C(CSc1nc(O)cc(=O)[nH]1)Nc1cccc(C(F)(F)F)c1,22,-5
O=S(=O)(c1ccc(Cl)cc1)c1nc(-c2ccc(F)cc2)oc1NCc1cccnc1,16,24
Cc1cc(C)cc(Sc2ccc3nnc(-c4ccccc4)n3n2)c1,122*,35
C[C@@H]1CN([C@H](C)CO)C(=O)Cc2cc(NS(=O)(=O)c3ccccc3)ccc2O[C@H]1CN(C)Cc1ccccc1,20,23
CCn1c(SCC(=O)c2ccccc2)nnc1-c1cccnc1,-1,nt
C[C@@H]1CN([C@H](C)CO)C(=O)Cc2cc(NC(=O)C3CCCCC3)ccc2O[C@@H]1CN(C)C(=O)NC1CCCCC1,-2,-3
CCOc1cc(/C=C2/SC(=N)N(c3nccs3)C2=O)ccc1OCCN1CCOCC1,112*,96*
COC1CC(=O)C23C(=O)NC(CC(C)C)C2C(C)C(C)=CC3/C=C(\C)CCC(O)C1O (stereo not drawn),89*,-2
COc1c(O)cc([C@@H]2Oc3cc(O)cc(O)c3C[C@@H]2O)cc1O,7,-8
CC#CC(=O)Nc1ccc2ncnc(Nc3cccc(Br)c3)c2c1,96*,69
C[C@@H]1CN([C@@H](C)CO)C(=O)c2cc(NC(=O)NC3CCCCC3)ccc2O[C@H]1CN(C)Cc1ccc(Cl)c(Cl)c1,61,-2
C[C@@H]1O[C@@H](O[C@H]2[C@H](O[C@H]3CC[C@@]4(C)C(CC[C@]5(C)C4CC=C4C6CC(C)(C)CC[C@]6(C(=O)O)CC[C@]45C)[C@]3(C)CO)OC[C@H](O)[C@@H]2O)[C@H](O)[C@H](O)[C@H]1O (stereo partly drawn),119*,-21
N#Cc1c(-c2ccccc2)cc(-c2ccccc2)nc1SCC(O)CS(=O)Cc1ccccc1 (stereo not drawn),nt,144*
N#Cc1c(NC(=O)C(F)(F)F)sc2c1CCCC2,nt,-2
O=C(/C=C/c1ccccc1)CC(=O)/C=C/c1ccccc1,58,14
Cc1noc(C)c1NC(=O)Nc1ccc2c(c1)C(=O)N([C@H](C)CO)C[C@H](C)[C@@H](CN(C)Cc1ccc(C(F)(F)F)cc1)OCCCC[C@@H](C)O2,49,9
COC(=O)c1csc(C(=O)OC)c1C,nt,11
O=C(COc1ccc(S(=O)(=O)N2CCOCC2)cc1)Nc1ccccc1,-1,-11
N#Cc1c(N2CCN(C(=S)NCc3ccccc3)CC2)nc(-c2ccccc2)c2c1CCCC2,nt,140*
SMILES,NOMO-1 viab,U2OS ROS induce
C[C@H](CO)N1C[C@H](C)[C@@H](CN(C)Cc2ccc(Oc3ccccc3)cc2)Oc2ccc(NC(=O)C3CCCCC3)cc2C1=O,45,84*
O=C(CSc1nnc(-c2ccncc2)n1-c1ccccc1)Nc1c(Cl)cccc1Cl,3,-8
NC(=O)COc1ccccc1/C=N/NC(=O)CCCCCCC(=O)Nc1ccccc1O,nt,4
COc1ccc(OC)c(S(=O)(=O)NC2CCS(=O)(=O)C2)c1 (stereo not drawn),nt,-8
Cc1ccccc1NC(=O)CSc1nc2cc3ccccc3cc2[nH]1,115*,nt
O=C(O)/C=C/c1ccc(-c2ccc(Br)cc2)o1,0,16
O=C1CC(N2C(=O)C3CC=CCC3C2=O)C2COC1O2 (stereo not drawn),nt,91*
COc1ccc(NC(=O)Nc2cccc3c2O[C@H](CN(C)Cc2ccc(Oc4ccccc4)cc2)[C@@H](C)CN([C@@H](C)CO)C3=O)cc1,51,60
CC1CCC2(C)C(C(=O)O)=CCCC2C1(C)CCC1=CC(=O)OC1O (stereo not drawn),28,-2
C[C@@H]1CCCCO[C@@H](CN(C)Cc2ccncc2)[C@@H](C)CN([C@H](C)CO)C(=O)c2cc(NC(=O)Nc3cccc4ccccc34)ccc2O1,-1,-5
Cc1cc(C)cc(NC(=O)Cn2c(=O)c3cccn3c3ccccc32)c1,nt,-9
Cc1noc(C)c1NC(=O)Nc1cccc2c1O[C@H](CN(C)Cc1ccccc1)[C@@H](C)CN([C@H](C)CO)C2=O,38,59
FC(F)(F)c1ccc(CSc2nccc(-c3cccnc3)n2)cc1,nt,22
C[C@H]1CN([C@@H](C)CO)C(=O)c2cc(NS(=O)(=O)c3ccc(F)cc3)ccc2O[C@@H]1CN(C)Cc1ccc(C(=O)Nc2ccccc2N)cc1,7,12
CS(=O)(=O)N(CC(=O)Nc1ccccc1C(F)(F)F)c1ccccc1Br,7,nt
Cc1cc(C(=O)Nc2cccc3c2O[C@@H](CN(C)Cc2ccc(C(=O)O)cc2)[C@@H](C)CN([C@@H](C)CO)C3=O)n(C)n1,8,-6
C[C@@H]1CN([C@@H](C)CO)C(=O)c2cc(NC(=O)Nc3cccc4ccccc34)ccc2O[C@@H]1CN(C)Cc1ccc(C(F)(F)F)cc1,106*,21
CC(=O)O[C@@H]1[C@@H](O)[C@H](C)O[C@@H](O[C@H]2[C@@H]3C=CO[C@@H](O[C@@H]4O[C@H](CO)[C@@H](O)[C@H](O)[C@H]4O)[C@@H]3[C@@]3(CO)O[C@@H]23)[C@@H]1OC(=O)/C=C/c1ccc(O)cc1,12,73
O=C(NCc1ccccc1)[C@@]1(CCS(=O)(=O)c2ccccc2)COC(c2ccc(OCCCO)cc2)=N1,nt,-5
Cc1ccccc1NC(=O)CN(c1ccc(Cl)c(Cl)c1)S(C)(=O)=O,26,3
COc1ccc(NC(=O)Nc2ccc3c(c2)C(=O)N([C@H](C)CO)C[C@H](C)[C@H](CN(C)Cc2ccc(-c4ccccc4)cc2)O3)cc1,29,27
Cc1cc(C(=O)Nc2cccc3c2O[C@@H](CN(C)Cc2ccc(C(=O)Nc4ccccc4N)cc2)[C@H](C)CN([C@H](C)CO)C3=O)n(C)n1,72,29
CNC[C@H]1Oc2c(NS(=O)(=O)c3cn(C)cn3)cccc2C(=O)N([C@@H](C)CO)C[C@@H]1C,-10,-3
O=C(CCCCCC(=O)Nc1ccccc1O)N/N=C/c1ccc(O)c(F)c1,nt,-6
C[C@H]1CN([C@@H](C)CO)C(=O)Cc2cc(NS(=O)(=O)c3ccc(F)cc3)ccc2O[C@@H]1CN(C)Cc1ccc(Oc2ccccc2)cc1,96*,36
Cc1noc(C)c1S(=O)(=O)Nc1ccc2c(c1)CC(=O)N([C@H](C)CO)C[C@H](C)[C@H](CN(C)C(=O)NC(C)C)O2,-3,-5
